In PubChem BioAssay (EPA / NIEHS):
The source holds several records for some structures; these can differ, active in one and inactive in another. Calls of active or inactive are those of the source. The calls were made as follows: active = hit-call score of the fitted dose curve at least 0.9, where 1 is the maximum; inactive = score below 0.9.

Assays:
[1] = read-out: TIMP metallopeptidase inhibitor 1 (TIMP1), TIMP1 (gene 7076); assay: BSK_hDFCGF_TIMP1: BioMAP Diversity Plus: hDFCGF Assay for TIMP metallopeptidase inhibitor 1 (TIMP1) Biomarker Activity (AID 2283062); conditions: primary human foreskin fibroblasts; actives raise or lower the signal
Procedure, shortened: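 Primary human foreskin fibroblasts in the hDFCGF system were dosed with compound for 24 h, then TIMP-1 was measured by ELISA. Activity was fitted bidirectionally relative to DMSO control; parallel SRB staining assessed cytotoxicity.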

[2] = read-out: Monokine induced gamma interferon (MIG), CXCL9 (gene 4283); assay: BSK_hDFCGF_MIG: BioMAP Diversity Plus: hDFCGF Assay for Monokine induced gamma interferon (MIG) Biomarker Activity (AID 2283063); conditions: primary human foreskin fibroblasts; actives raise or lower the signal
Procedure, shortened: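 ELISA read-out of MIG from primary human dermal fibroblasts 24 h post-dosing. Gain or loss of signal fitted bidirectionally, DMSO as baseline.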

[3] = read-out: Matrix Metallopeptidase 1 (MMP1), MMP1 (gene 4312); assay: BSK_hDFCGF_MMP1: BioMAP Diversity Plus: hDFCGF Assay for Matrix Metallopeptidase 1 (MMP1) Biomarker Activity (AID 2283064); conditions: primary human foreskin fibroblasts; actives raise or lower the signal
Procedure, shortened: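 ELISA read-out of MMP1 from human foreskin fibroblasts (primary skin cells), 24 h post-dose. Gain or loss of signal was fitted bidirectionally versus DMSO negative control; cytotoxicity was checked by SRB in parallel cultures.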

[4] = read-out: Vascular cell adhesion molecule 1 (VCAM1), VCAM1 (gene 7412); assay: BSK_hDFCGF_VCAM1: BioMAP Diversity Plus: hDFCGF Assay for Vascular cell adhesion molecule 1 (VCAM1) Biomarker Activity (AID 2283065); conditions: primary human foreskin fibroblasts; actives raise or lower the signal;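 as to AC50: VCAM-1 protein level quantified by ELISA after 24 h chemical exposure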
Procedure, shortened: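 Primary human foreskin fibroblasts (hDFCGF system) were dosed with chemical and VCAM-1 was measured by ELISA 24 h later. Bidirectional curve fitting used DMSO as negative control and activity baseline.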

[5] = read-out: Plasminogen activator inhibitor-1 (PAI1), SERPINE1 (gene 5054); assay: BSK_hDFCGF_PAI1: BioMAP Diversity Plus: hDFCGF Assay for Plasminogen activator inhibitor-1 (PAI1) Biomarker Activity (AID 2283066); conditions: primary human foreskin fibroblasts; actives raise or lower the signal
Procedure, shortened: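 Fibroblasts from human foreskin were treated with test chemical. After 24 h, PAI-1 was measured by ELISA. Activity was fitted in both directions relative to DMSO.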

[6] = read-out: Intercellular Adhesion Molecule 1 (ICAM1), ICAM1 (gene 3383); assay: BSK_KF3CT_ICAM1: BioMAP Diversity Plus: KF3CT Assay for Intercellular Adhesion Molecule 1 (ICAM1) Biomarker Activity (AID 2283067); conditions: primary human keratinocytes with fibroblasts; actives raise or lower the signal
Procedure, shortened: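 Human keratinocyte plus foreskin fibroblast primary co-culture was exposed to chemical for 24 h. ICAM-1 was then quantified by ELISA, and the data were fit bidirectionally against DMSO as the negative control and baseline.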

[7] = read-out: Interferon-gamma inducible Protein 10 (IP10), CXCL10 (gene 3627); assay: BSK_KF3CT_IP10: BioMAP Diversity Plus: KF3CT Assay for Interferon-gamma inducible Protein 10 (IP10) Biomarker Activity (AID 2283068); conditions: primary human keratinocytes with fibroblasts; actives raise or lower the signal
Procedure, shortened: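 Signal is secreted/surface IP-10 by ELISA in a human primary skin co-culture of keratinocytes and foreskin fibroblasts, taken 24 h post-dosing; DMSO served as negative control.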

[8] = BSK_KF3CT_SRB: Viability Assessment in the BioMAP Diversity Plus: KF3CT Assay (AID 2283069); conditions: primary human keratinocytes with fibroblasts;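 also: total protein by sulforhodamine B staining as a cytotoxicity measure; read 24 h after compound addition; fitted for both signal gain and loss against DMSO baseline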
Procedure, shortened: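 SRB read-out at 560 nm (0.1% stain, TCA-fixed cells) gauges overt cytotoxicity in a human skin keratinocyte–fibroblast co-culture 24 h post-dosing. Signal change was fitted bidirectionally relative to DMSO control.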

[9] = read-out: Interleukin-1 alpha (IL1a), IL1A (gene 3552); assay: BSK_KF3CT_IL1a: BioMAP Diversity Plus: KF3CT Assay for Interleukin-1 alpha (IL1a) Biomarker Activity (AID 2283070); conditions: primary human keratinocytes with fibroblasts; actives raise or lower the signal
Procedure, shortened: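 Primary skin co-culture (keratinocytes, foreskin fibroblasts), 24 h exposure; ELISA for IL-1a; bidirectional curve fit vs DMSO.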

[10] = read-out: TIMP metallopeptidase inhibitor 2 (TIMP2), TIMP2 (gene 7077); assay: BSK_KF3CT_TIMP2: BioMAP Diversity Plus: KF3CT Assay for TIMP metallopeptidase inhibitor 2 (TIMP2) Biomarker Activity (AID 2283071); conditions: primary human keratinocytes with fibroblasts; actives raise or lower the signal
Procedure, shortened: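 Chemicals were dosed onto human skin primary co-cultures of keratinocytes and foreskin fibroblasts, and TIMP-2 was measured by ELISA after 24 hours. Activity in either direction was fitted relative to DMSO.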

Measured: AC50

CCC(C)(C#N)N=NC(C)(C#N)CC (stereo not given)
active: [5] 0.016 µM
inactive: all other assays above

O=[N+]([O-])c1cccc2ccccc12
inactive: all assays above

OC(Cc1ccccc1Cl)(Cn1cncn1)C1(Cl)CC1 (stereo not given)
inactive: all assays above

CC(C)(C)c1ccccc1O
inactive: all assays above

CCCCCCCCCCCCN(C)C
not listed: [5]
inactive: all other assays above

C=CC(Cl)CCl (stereo not given)
active: [9] 0.0797 µM | [10] 0.181 µM
inactive: all other assays above

Cc1cc(C)cc(C)c1
inactive: all assays above

CCOP(=S)(OCC)OP(=S)(OCC)OCC
active: [4] 30.4 µM | [10] 20 µM
inactive: all other assays above

COc1ccccc1N
inactive: all assays above

Cc1ccc(OP(=O)(Oc2ccc(C)cc2C)Oc2ccc(C)cc2C)c(C)c1
active: [3] 10.3 µM | [5] 0.445 µM
inactive: all other assays above

CCCCCCCCCCCCc1cccc(S(=O)(=O)O)c1
active: [1] 30.1 µM | [2] 27.6 µM | [3] 28.3 µM | [4] 12 µM | [6] 28.4 µM | [7] 16.5 µM | [8] 26.5 µM | [9] 33.3 µM

O=C(O)C1(c2ccc3c(c2)OC[C@H](Cc2ccc(-c4ccccc4)cc2)[C@H]3O)CCCC1
active: [1] 11.7 µM | [2] 12.8 µM | [3] 7.46 µM | [4] 5.32 µM | [5] 5.07 µM | [6] 30.3 µM | [7] 9.87 µM | [8] 25.7 µM | [9] 31.3 µM | [10] 14 µM

O=c1oc2ccccc2c(O)c1C(CC(O)c1ccc(-c2ccc(Br)cc2)cc1)c1ccccc1 (stereo not given)
active: [2] 11.2 µM | [3] 6.12 µM | [4] 5.3 µM | [5] 5.32 µM | [6] 5.92 µM | [7] 8.62 µM | [8] 4.99 µM | [9] 5.57 µM | [10] 5.28 µM
inactive: [1]

CN(C)C(=S)S
active: [1] 13 µM | [2] 21.6 µM | [3] 36.9 µM | [4] 11.2 µM | [5] 33.6 µM
inactive: all other assays above

CCCCOC(=O)COC(=O)c1ccccc1C(=O)OCCCC
inactive: [1] | [2] | [3] | [4] | [6] | [7] | [8] | [9] | [10]
active: [4] 26.6 µM

O=C(Cc1ccccc1)OCCc1ccccc1
inactive: all assays above

CC1(C)[C@H](C(=O)O[C@H](C#N)c2cccc(Oc3ccccc3)c2)[C@@H]1/C=C(\Cl)C(F)(F)F
active: [3] 0.0141 µM | [10] 0.525 µM
inactive: [1] | [2] | [3] | [4] | [6] | [7] | [8] | [9] | [10]

O=[N+]([O-])c1ccc(Nc2ccccc2)cc1
inactive: all assays above

Oc1c(Br)cc(Br)cc1Br
active: [5] 20 µM | [7] 31.6 µM
inactive: all other assays above

CC(C)(COCC1CO1)COCC1CO1 (stereo not given)
inactive: all assays above

C#CCOC(=O)/C=C(C)/C=C/CC(C)CCCC(C)C (stereo not given)
active: [4] 5.7 µM | [5] 11.6 µM
inactive: all other assays above

CCOC(=O)CC(=O)CCl
active: [2] 20 µM | [4] 20 µM | [9] 6.58 µM
inactive: all other assays above

CCN(CC)C(=O)C(Cl)=C(C)OP(=O)(OC)OC
inactive: all assays above

O=C(N[C@H]1CN2CCC1CC2)c1ccc2c(c1)OCCO2
inactive: all assays above

Oc1ccc(Cc2ccc(O)cc2)cc1
not listed: [5]
inactive: all other assays above

O=C1C=CC(=O)c2ccccc21
inactive: [8]
active: [1] 2.41 µM | [2] 1.68 µM | [3] 1.98 µM | [4] 1.2 µM | [5] 1.53 µM | [6] 2.71 µM | [7] 2.81 µM | [9] 2.04 µM | [10] 1.67 µM

[Cl][Sn]([c]1ccccc1)([c]1ccccc1)[c]1ccccc1
active: [1] 0.158 µM | [2] 0.0855 µM | [3] 0.103 µM | [4] 0.0996 µM | [5] 0.114 µM | [6] 0.334 µM | [7] 0.14 µM | [8] 0.183 µM | [9] 0.127 µM | [10] 0.209 µM

Nc1ccc(N)cc1
inactive: all assays above

Cc1cc(Cl)ccc1OC(C)C(=O)O (stereo not given)
not listed: [5]
inactive: all other assays above

Clc1cccc(Cl)c1Cl
not listed: [5]
inactive: all other assays above

Clc1cccc(Cl)c1
inactive: all assays above

CCOP(=O)(OCC)SCCSCC
inactive: all assays above
